Assay results published in publication PMC12548414.
Out of some 1,600 compounds screened, about 20 (1%) showed an effect of 50% or more. What follows is part of a selection rich in strong results, with near analogues and random picks from the rest.

Test system: T1, E. coli pLC1021 (luc-trpAt trans-translation reporter)
T1 construct: pLC1021 luc-trpAt reporter strain
Parameters: species or system Escherichia coli pLC1021; luc-trpAt non-stop luciferase reporter; luminescence rises when trans-translation is inhibited; normalized to KKL-35 and DMSO
Details: reporter signal, KKL-35 = 100%; rise means trans-translation inhibition; 2 h, 20 µM
Method: The luciferase screen was performed as previously described ([16]). […] 48 µL of cells was transferred to white 96-well plates, and 2 µL DMSO or 20 µM compound, or 20 µM KKL-35 was added. Plates were sealed with adhesive film, vortexed gently to mix, and incubated at room temperature for 2 h. 50 µL Bright-Glo reagent (Promega, Madison, WI) was added to each well, and the plates were sealed with adhesive film, vortexed vigorously, and incubated for an additional 10 min at room temperature. Luminescence was measured at 560 nm using a SpectraMax i3 microplate reader and readings for each plate were normalized to the average of three KKL-35-treated wells (positive control) and three DMSO-treated wells (negative control) within the plate to correct for plate-to-plate and day-to-day variations. Results from at least two biological repeats were averaged, and GraphPad Prism was used to plot the data. We screened a library of 1,601 anti-tubercular small molecules for their ability to inhibit trans-translation using a luciferase reporter in Escherichia coli. In this luc-trpAt reporter, the firefly luciferase gene has a trpA transcriptional terminator before the stop codon, such that luciferase is translated from a non-stop mRNA ([16]). When trans-translation is active, the luciferase will be tagged and degraded, but when trans-translation is inhibited, active luciferase will accumulate, resulting in a luminescent signal when luciferin is added. Luciferase activity was measured after growth in the presence of compounds from the library at 20 µM, using the known trans-translation inhibitor KKL-35 as a positive control (Fig. 1A) ([16], [17]). Compounds with activity one standard deviation above the median were scored as positive (Fig. S1 and Table S1).

| Compound | % activation [%] |
| --- | --- |
| CC(C)c1ccc(OCC(=O)NNC(=S)NC(=O)c2ccco2)c(Br)c1 [KKL-0743] | 24 |
| COCc1nnc(NC(=O)c2nnn(-c3ccccc3F)c2C)s1 [KKL-0547] | 0 |
| Cc1nn2c(O)cc(C(C)(C)C)nc2c1-c1ccccc1 [KKL-0891] | 17 |
| CCn1cc(C(=O)O)c(=O)c2cc(F)c(N3CCNCC3)cc21 [KKL-0831] | 56 |
| Cc1cccc(NC(=S)NC(=O)CC23CC4CC(CC(C4)C2)C3)c1 [KKL-1311] | 0 |
| CC(C)(C)c1cc(Cl)c(O)c(NC(=S)NC(=O)c2cccc3ccccc23)c1 [KKL-0905] | 0 |
| Oc1cccc2ccc(/C=C/c3cccc(F)c3)nc12 [KKL-1464] | 18 |
| COC(=O)[C@@H](NC(=O)c1cc(COc2c(F)cccc2F)on1)c1ccccc1 [KKL-0496] | 8 |
| CCOC(=O)c1ccc(NC(=O)C2C(=O)N(C)C3(C)CC2c2ccccc2O3)cc1 (stereo not shown) [KKL-1246] | 0 |
| CCC(NC(=O)c1cnc(C(C)(C)C)nc1)c1ccc(F)cc1 (stereo not shown) [KKL-0932] | 5 |
| O=C(Nc1nnc(-c2ccc(Cl)s2)o1)c1ccc(Cl)s1 [KKL-1762] | 0 |
| CC(C)(C)c1ccc(C(=O)Nc2ccc(NC(=S)NC(=O)c3cccs3)cc2)cc1 [KKL-0310] | 0 |
| Clc1ccc(OCCCCCn2ccnc2)c(Cl)c1 [KKL-0421] | 0 |
| CN(CCn1ccnc1)Cc1cn(Cc2ccccc2)nc1-c1cc2ccccc2o1 [KKL-0649] | 0 |
| Cc1ccc2nc(C(F)(F)F)c(C(=O)NCc3cc(Cl)cc(Cl)c3)n2c1 [KKL-1785] | 16 |
| Cc1ccc2cc3c(nc2c1C)OC(=O)N(C1CCCC1)C3 [KKL-0690] | 1 |
| O=C(C=Cc1cccs1)N1CCN(Cc2ccc(Br)s2)CC1 [KKL-1861] | 0 |
| Cc1ccc(-c2cc(C(=O)N3CCCC(N4CCN(c5ccccc5C)CC4)C3)[nH]n2)s1 (stereo not shown) [KKL-0485] | 0 |
| N#CCc1ccc(NC(=O)/C=C/c2ccc([N+](=O)[O-])o2)cc1 [KKL-1204] | 0 |
| CCCCCn1c(=O)c(C(=O)Nc2nc3ccccc3[nH]2)c(O)c2ccccc21 [KKL-1004] | 7 |
| Cc1nn(-c2ccc(F)cc2)c2nc(O)c(CNCc3ccccc3F)cc12 [KKL-0342] | 0 |
| c1ccc(-c2nn(-c3ccccc3)cc2CNC2CCCc3c2cnn3-c2ccccn2)cc1 (stereo not shown) [KKL-1169] | 0 |

| Compound | % activation [%] |
| --- | --- |
| Cc1ccc(-n2cc(CNCCCn3ccnc3)c(-c3cccc(C)c3)n2)cc1 [KKL-0662] | 0 |
| Nc1cccnc1Nc1ccc(Cl)cc1 [KKL-1858] | 0 |
| CC(C)(C)C(=O)CC1(O)Oc2ccccc2N=C1C=C(O)C(C)(C)C (stereo not shown) [KKL-1740] | 6 |
| O=C(O)c1ccc(NC(=S)NC(=O)c2ccc(-c3ccccc3)cc2)cc1 [KKL-1292] | 0 |
| Cc1nc2ccccn2c1C(=O)Nc1ccc(C(C)(C)C)cc1 [KKL-1770] | 0 |
| COC(=O)COc1ccc(NC(=O)c2ccccc2I)cc1 [KKL-1569] | 0 |
| Cc1nn(-c2ccccc2)c2c1C(c1ccc(O)c(O)c1)N1C(=N2)C(Nc2ccccc2)=Nc2ccccc21 (stereo not shown) [KKL-0996] | 0 |
| Cc1cc(CN2CCC(O)(c3ccccc3)C2)ccc1N1CCCC1 (stereo not shown) [KKL-0330] | 0 |
| CCOC(=O)CSc1nc(C#N)c(SCC(=O)OCC)s1 [KKL-0955] | 12 |
| CN(C)S(=O)(=O)c1ccc(C(=O)Nc2nnc(-c3ccc(Cl)s3)o2)cc1 [KKL-1747] | 1 |
| Cc1nc(C2CCNCC2)ncc1-c1nc(N2CCCCCC2)ncc1-c1ccc(F)cc1 [KKL-0335] | 0 |
| CCCCCCn1c(=O)c(C(=O)Nc2nc(CC(=O)OCC)cs2)c(O)c2ccccc21 [KKL-0986] | 0 |
| CN1CCN(c2cc(-c3ccncc3)nc(-c3ccccc3)n2)CC1 [KKL-1795] | 237 |
| Fc1ccc(Nc2nc(-c3ccccn3)cs2)cc1 [KKL-0715] | 18 |
| Cc1sc2nc(C(C)C)n(C3CCN(C(=O)c4ccncc4)CC3)c(=O)c2c1C [KKL-0464] | 14 |
| Cc1ccc(NCCC(=O)c2ccc([N+](=O)[O-])cc2)cc1C [KKL-0401] | 14 |
| COc1ccc(N=c2cc(-c3ccc(O)cc3)oc3ccccc23)cc1 [KKL-0846] | 0 |
| Cc1cc(Nc2ccccc2)n(-c2nc3ccccc3[nH]2)n1 [KKL-0835] | 21 |
| O=C(Oc1cccc2cccnc12)C(Cc1ccccc1)N1C(=O)C2C3CCC(C3)C2C1=O (stereo not shown) [KKL-1364] | 9 |
| CCn1cc(C(=O)O)c(=O)c2cc(F)c(N3CCN(C(S)=Nc4cc(C(F)(F)F)ccc4Cl)CC3)cc21 [KKL-1476] | 5 |
| CSc1nccc(N2CCCC(CCC(=O)NCc3ccc(F)c(F)c3)C2)n1 (stereo not shown) [KKL-0346] | 0 |
| O=C(NCCCn1ccnc1)c1cccnc1Nc1cccc(C(F)(F)F)c1 [KKL-0554] | 15 |

| Compound | % activation [%] |
| --- | --- |
| CCOC(=O)c1cnc(-n2nc(C)cc2C)nc1Nc1ccc(N(C)C)cc1 [KKL-0889] | 0 |
| O=C(C=Cc1ccco1)N1CCN(Cc2ccc3c(c2)OCO3)CC1 [KKL-1821] | 0 |
| Cn1cc(CCNC(=O)Nc2ccc(N3CCCCC3)nc2)cn1 [KKL-1828] | 0 |
| Oc1ccc(Br)c2cccnc12 [KKL-0093] | 371 |
| Cc1cc(NCc2ccccn2)n2ncc(-c3ccccc3)c2n1 [KKL-0947] | 0 |
| O=C(COc1cccc(F)c1)Nc1nc(-c2ccccn2)cs1 [KKL-1787] | 5 |
| CCOC(=O)c1ccc(NC(=O)c2ccc(C)s2)cc1 [KKL-0584] | 0 |
| CCn1ccnc1CN(C)Cc1cn(-c2ccc(C)cc2)nc1-c1ccc(F)cc1 [KKL-0657] | 0 |
| CC12CC3CC(C)(C1)CC(CNCc1ccccc1O)(C3)C2 [KKL-1484] | 3 |
| Cc1cc(Cl)ccc1NC(=O)CCc1ccc(S(=O)(=O)NC(C)C)cc1 [KKL-1581] | 0 |
| CCC(Sc1nc2ccccc2o1)C(=O)Nc1nnc(C)s1 (stereo not shown) [KKL-1356] | 2 |
| CCOC(=O)COc1ccc(S(=O)(=O)Nc2c(C)cccc2CC)cc1 [KKL-1460] | 0 |
| CSc1nc2nc3c(c(O)n2n1)CCCC3 [KKL-1033] | 0 |
| CSCCC(=O)N1CCCC(C(=O)Nc2cccc(-c3cccc(C)c3)c2)C1 (stereo not shown) [KKL-0499] | 0 |
| O=C(NCc1cc(Cl)cc(Cl)c1)c1c(C(F)(F)F)nc2ccccn12 [KKL-1807] | 0 |
| Clc1cc(Br)ccc1OCCCCn1ccnc1 [KKL-1286] | 0 |
| COc1ccc(OC)c(NC(=O)Nc2ccc(Cl)c(C(F)(F)F)c2)c1 [KKL-1544] | 0 |
| c1ccc(CCNc2ccnc3cc4ccccc4cc23)cc1 [KKL-1051] | 0 |
| COc1ccc(-c2cc(=O)c3cc(OCC(=O)OC(C)C)ccc3o2)cc1 [KKL-1864] | 2 |
| COc1ccc2[nH]c(CNCCc3nc4cc(Cl)ccc4[nH]3)cc2c1 [KKL-1215] | 0 |
| O=C(Nc1ccn(Cc2ccc(Cl)cc2)n1)c1ccc2c(c1)OCO2 [KKL-0566] | 0 |
| COc1ccc(-c2cncc(-c3cc(N4CCN(CCO)CC4)nc(-c4ccccc4)n3)c2)cc1 [KKL-1682] | 0 |

| Compound | % activation [%] |
| --- | --- |
| CCOc1ccc(NC(=O)CSc2nc3ccc([N+](=O)[O-])cc3s2)cc1 [KKL-1417] | 0 |
| O=C(Nc1ccc(Cl)cc1)Nc1ccc(F)c(F)c1 [KKL-1350] | 0 |
| COc1ccccc1N1C(=O)c2cccc3cc([N+](=O)[O-])cc(c23)C1=O [KKL-1508] | 0 |
| FC(F)(F)c1cccc(-n2cc(-c3ccccc3)c3c(NCc4cccnc4)ncnc32)c1 [KKL-1573] | 0 |
| Nc1nc(N)c2c(Sc3ccc4ccccc4c3)cccc2n1 [KKL-1710] | 0 |
| CCC(OC(C)=O)c1ccc(OC(C)=O)c(OC)c1 (stereo not shown) [KKL-0758] | 7 |
| O=C(Oc1c(Cl)cc(Cl)c2cccnc12)c1ccc([N+](=O)[O-])cc1 [KKL-0754] | 96 |
| O=C(C[n+]1nc(CNc2ccc(Cl)cc2)n2c1CCCCC2)c1ccc(Br)cc1 [KKL-1021] | 9 |
| O=C(NCc1ccco1)N1CCN(Cc2ccc(Cl)s2)CC1 [KKL-1727] | 3 |
| CCOC(=O)/C(C#N)=C/c1ccc(-c2ccc(F)cc2)o1 [KKL-0788] | 0 |
| O=C(Nc1ccc(Cl)cc1C(F)(F)F)c1ccc([N+](=O)[O-])o1 [KKL-0712] | 0 |
| Cc1[nH]c2ccccc2c1/C=C1\SC(=N)N(c2nccs2)C1=O [KKL-1143] | 6 |
| CC(=O)Nc1ccc2cccc(O)c2n1 [KKL-0957] | 55 |
| CSc1ncc(C(=O)NC2(c3ccccc3)CCCC2)cn1 [KKL-0465] | 0 |
| Brc1cncc(-c2cc(NCCCn3ccnc3)nc(-c3ccccc3)n2)c1 [KKL-1784] | 0 |
| O=C(CCCSc1ccccc1)Nc1nc(-c2ccccn2)cs1 [KKL-0800] | 1 |
| CN1CCN(c2ccc(NC(=S)NC(=O)c3ccc(-c4cccc(Cl)c4)o3)cc2)CC1 [KKL-0357] | 18 |
| CC(=O)NC(=S)NNC(=O)c1ccc(C)c(Br)c1 [KKL-0065] | 186 |
| COc1ccc(CNCc2cn(-c3cccc(F)c3)nc2-c2ccc(C)o2)cc1 [KKL-0321] | 0 |
| O=C(Nc1ccc(-c2nc3ccccc3c(=O)o2)cc1)c1ccccc1I [KKL-1501] | 2 |
| Cc1cc(C)c(-n2cccn2)c(CN(CCCn2ccnc2)Cc2ccc(F)cc2)c1 [KKL-1032] | 8 |
| CCOC(=O)COc1ccc(C(=O)Nc2ccc(F)cc2)cc1 [KKL-0783] | 0 |
